Screens deposited in PubChem BioAssay by Broad Institute.
Hits are enriched below; roughly 3.1% of the tested compounds scored in any of these assays.
Casp6 inh – human caspase-6 inhibitors, primary screen, biochemical, VEID-R110 fluorescence, single point, set 2; P55212; purified caspase-6, Z-VEID-R110 cleavage fluorescence; inhibition, % at 12.5 µM; actives 0.53% (n = 350,000); AID 686996, 2013;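 active = mean inhibition across replicates at least about 35%, with every replicate also reaching that limit, limit read from the data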;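 note: 0% = median of neutral control wells and 100% = no fluorescence left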
ERAP1 inh – human ERAP1 aminopeptidase inhibitors, primary screen, biochemical, single point, plate reader; inhibition, % at 10.7 µM; actives 0.15% (n = 340,000); AID 652197, 2013; recombinant ERAP1, Leu-AMC fluorescence, 60 min;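 active = mean replicate inhibition of at least 30%, or all replicates individually reaching that 30% level; inactive = mean below 30% and not every replicate reaching it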;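 note: 0% = neutral control wells and 100% = L-leucinethiol positive control wells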
FGF22 binding – binders of human FGF22 protein, primary screen, FGF22 synaptogenesis inhibitor project, biophysical, thermal shift, single point. Fibroblast growth factor 22 (Homo sapiens), Q9HCT0. recombinant FGF22 thermal shift, SYPRO orange fluorescence; percent of sucrose octasulfate shift, DMSO zero. activity (Tm shift, normalised), % at 9.99 µM. actives 1.5% (n = 340,000). AID 651658, 2012;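 active = mean Tm shift, scaled 0 neutral to 100 positive control, at about 1.3% or above, every replicate too, limit read from the data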
Target sequence (Q9HCT0 whole entry, looked up): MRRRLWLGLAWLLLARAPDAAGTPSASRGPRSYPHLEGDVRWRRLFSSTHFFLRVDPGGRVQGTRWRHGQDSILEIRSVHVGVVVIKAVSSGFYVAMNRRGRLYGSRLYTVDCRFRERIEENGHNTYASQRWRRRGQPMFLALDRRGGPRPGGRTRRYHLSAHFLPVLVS
SIRT5 block – SIRT5 desuccinylase inhibitors, primary screen, biochemical, fluorescence imaging, single point, set 5. NAD-dependent protein deacylase sirtuin-5, mitochondrial (Homo sapiens), Q9NXA8. Purified SirT5, succinyl-peptide AMC, trypsin-coupled fluorescence. inhibition, % at 15 µM. actives 1.1% (n = 330,000); in the data active = inhibition above about 15%
* hit, by the source's call; nt = no result given.

SMILES	Casp6 inh	ERAP1 inh	FGF22 binding	SIRT5 block
O=C(O)C[C@@H]1CC[C@H](NC(=O)c2ccccc2F)[C@@H](CO)O1	1	-6	0	-1
O=C1NC(=O)/C(=C/c2ccc(-c3cccc([N+](=O)[O-])c3)o2)S1	-1	-1	0	0
CC(/C=N/NC(=O)c1ccncc1)=C\c1ccccc1	-1	-1	0	0
CCS(=O)(=O)Nc1ccc2c(c1)C(=O)N(C)C[C@H](OC)[C@@H](C)CN(CC1CCCCC1)[C@H](C)CO2	1	2	0	8
CCCC(=O)Nc1ccc2c(c1)C(=O)N(C)C[C@@H](OC)[C@H](C)CN(C(=O)c1ccncc1)[C@H](C)CO2	3	2	nt	1
Cc1cccc(OCc2nnc(SC(C)C(=O)O)n2Cc2ccccc2)c1 (stereo not given)	0	0	43*	-4
O=C(NC(=S)NNC(=O)c1ccco1)c1ccc(Br)cc1	2	0	0	-3
O=C(N/N=C/c1ccc[nH]1)c1ccccc1OCc1ccccc1Cl	-5	5	43*	-1
CCOC(=O)c1sc2nc3c(SCC(=O)O)cc(C(=O)c4ccccc4O)cn3c(=O)c2c1C	11	nt	0	-6
Nc1nc2ccccc2n1S(=O)(=O)c1ccccc1	-6	0	0	1
O=C(Cc1ccccn1)N[C@H]1CC[C@@H](CCNC(=O)c2cc(Cl)cc(Cl)c2)O[C@@H]1CO	0	0	0	-1
Cc1ccc(NC(=O)CN2C(=O)S/C(=C\c3cc(Cl)c(OCC(=O)O)c(Cl)c3)C2=O)cc1	39*	0	0	1
COc1ccccc1N(CC(=O)N(CC(C)C)CC(C)C)S(=O)(=O)c1cccs1	2	5	43*	0
O=C(O)c1ccccc1/C=N/Nc1ccc(S(=O)(=O)N2CCCC2)cc1[N+](=O)[O-]	7	-1	0	1
CCOC(=O)CNC(=O)N1CCCC(C(=O)c2ccc3c(c2)OCO3)C1 (stereo not given)	-5	0	43*	3
Cc1cc(=O)oc2c(CN3CCOCC3)c(O)ccc12	1	10	0	-123
COc1ccccc1CCC(=O)Nc1ccc2c(c1)c(=O)n(C)n2C	2	38*	0	-23
O=C(Cc1ccccc1)NN1C(=O)/C(=C/c2ccc(C(=O)O)cc2)SC1=S	69*	9	0	-2
CC1=CC(C)(C)NC(=S)N1c1ccc([N+](=O)[O-])cc1	-1	-3	43*	nt
N#CC1=C(N)Oc2ccc3ccccc3c2C1c1cccnc1 (stereo not given)	6	7	43*	0
Cc1ccc(NC(=O)c2nc(S(=O)(=O)Cc3ccccc3C)ncc2Cl)cc1C	6	3	0	16*
Cc1cc2nc(SCC(=O)Nc3ccccc3C(=O)O)[nH]c2cc1C	0	4	2.2*	0
Cc1ccc(S(=O)(=O)N(C)C[C@@H]2Oc3ccc(NS(=O)(=O)c4ccccc4)cc3C(=O)N([C@H](C)CO)C[C@@H]2C)cc1	-3	1	0	2
C[C@H]1CN([C@@H](C)CO)C(=O)c2cc(NC(=O)Nc3ccc(F)cc3)ccc2O[C@@H]1CN(C)Cc1ccncc1	1	-2	0	8
COc1cccc(S(=O)(=O)N[C@@H]2CC[C@H](CC(=O)NCc3ccc(F)cc3)O[C@@H]2CO)c1	1	-2	0	6
COC(=O)C1CC(O)CN1C(=O)Nc1ccccc1 (stereo not given)	2	-4	43*	0
CN(C)S(=O)(=O)c1ccc(C(=O)NCC(=O)N/N=C/c2ccccc2)cc1	3	-3	44*	0
CC(C)CNC(=O)C1(C)CCCN1C(=O)c1cc2ccccc2s1 (stereo not given)	0	-2	0	nt
Cc1ccc(NC(=O)COC(=O)c2cccnc2Cl)cc1S(=O)(=O)N1CCOCC1	0	-1	0	-3
COc1ccc(N(C)S(=O)(=O)c2cccc(C(=O)Nc3ccc4c(c3)OCCO4)c2)cc1	-3	1	43*	-1
